Results from PubChem BioAssay AID777 (Sanford-Burnham Center for Chemical Genomics, 2007).
The campaign covered roughly 96,000 compounds. About 19,000 (20%) were called active. The list is a sample of the results. A number with no mark means an inactive call.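 Rule for the calls: active = blocking of liver enzyme CYP2C9 beyond about 50% at 5 µM (limit read from the data); inactive = the rest.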

Target: Cytochrome P450 2C9 (Homo sapiens) (UniProt P11712)
Assay: blockers of cytochrome P450 2C9 activity – biochemical, luminescence, ADME assay, primary screen (AID 777)
Details: CYP2C9 Supersomes, luciferin-H conversion, at 5 µM, hits give high values

Cytochrome P450 2C9 (Homo sapiens), sequence (P11712 whole entry, looked up): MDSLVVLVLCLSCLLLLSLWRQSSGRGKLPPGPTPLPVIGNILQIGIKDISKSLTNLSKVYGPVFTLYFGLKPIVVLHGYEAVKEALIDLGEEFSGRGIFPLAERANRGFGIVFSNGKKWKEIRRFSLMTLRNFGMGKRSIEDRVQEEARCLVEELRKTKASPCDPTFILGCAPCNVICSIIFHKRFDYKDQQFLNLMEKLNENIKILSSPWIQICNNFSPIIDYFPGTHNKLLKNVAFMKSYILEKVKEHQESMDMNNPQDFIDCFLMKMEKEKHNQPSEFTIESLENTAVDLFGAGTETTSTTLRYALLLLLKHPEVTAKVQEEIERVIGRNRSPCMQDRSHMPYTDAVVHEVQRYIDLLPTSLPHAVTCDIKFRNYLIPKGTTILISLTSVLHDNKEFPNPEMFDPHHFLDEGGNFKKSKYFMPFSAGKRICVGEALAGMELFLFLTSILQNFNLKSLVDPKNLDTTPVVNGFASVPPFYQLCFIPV

| Compound | inhibition |
| --- | --- |
| CCOC(=O)Cc1csc(NC(=O)C(C)(C)C)n1 | 30.2% |
| O=C(NCN1CCN(CCO)CC1)c1cnccn1 | 10.7% |
| Cc1occc1C(=O)Nc1nnc(-c2ccncc2)s1 | 90.1% (active) |
| COc1ccc(CCNc2ncnc3nc[nH]c23)cc1OC | 8.9% |
| Cn1ncc(Br)c1C(=O)NCc1cccs1 | 1.5% |
| FC(F)(F)COc1nc(N2CCCCC2)nc(N2CCNCC2)n1 | -4.2% |
| Cc1ccc(NC(=O)c2ccc(CSc3ncnc4nc[nH]c34)cc2)c(C)c1 | -76.5% |
| O=S(=O)(NCCNS(=O)(=O)c1ccccc1)c1ccccc1 | 34.1% |
| COc1ccc(N2C(=O)C3CCCN3C2c2cc(OC)c(OC)cc2OC)cc1 (stereo not drawn) | -1.9% |
| O=C(CCCOc1ccccc1)Nc1cccc(C(=O)O)c1 | 9.5% |
| COc1ccc(N2CC(C)Cn3c2nc2c3c(=O)n(Cc3ccccc3F)c(=O)n2C)c(OC)c1 (stereo not drawn) | -4.7% |
| Cc1cc(=O)oc2cc(OC(C)C(=O)Nc3ccc(N4CCOCC4)cc3)ccc12 (stereo not drawn) | -6.3% |
| Cn1c(=O)n(C)c2cc(C(=O)Nc3ccc4c(c3)OCO4)ccc21 | -11.4% |
| c1ccc2c(c1)OCC(c1nn3cnnc3s1)O2 (stereo not drawn) | 7% |
| O=c1c2[nH]c3ccc(Cl)cc3c2ncn1Cc1ccccn1 | 17.6% |
| CCC(=O)c1ccc(OCC(O)CN2CCN(c3cccc(C(F)(F)F)c3)CC2)cc1 (stereo not drawn) | 22% |
| Cc1cccc(N2CC(C)Cn3c2nc2c3c(=O)n(CC(=O)OCc3ccccc3)c(=O)n2C)c1 (stereo not drawn) | 86.9% (active) |

| Compound | inhibition |
| --- | --- |
| CCC(C)Sc1nnc(-c2c[nH]c3ccccc23)n1CCOC (stereo not drawn) | -4.5% |
| O=C(Nc1ccccc1)c1ccc2c(c1)OCO2 | 9.7% |
| Cn1nnnc1SCc1cc(=O)[nH]c2ccccc12 | 14.5% |
| COc1cccc(NC(=O)Cc2ccc(C)cc2)c1 | 21.1% |
| CC(c1ccccc1)n1c(NCCCn2ccnc2)nc2c1c(=O)[nH]c(=O)n2C (stereo not drawn) | 96.2% (active) |
| CCCC(=O)Nc1ccccc1N1CCN(C(=O)c2ccccc2)CC1 | 35.7% |
| C=CCNc1ncnc2ccc(Br)cc12 | -10.3% |
| Cc1c(-c2ccccc2)nc(N)c(C#N)c1-c1cccs1 | 29.3% |
| O=C(Cc1cccs1)N1CCCC(c2nc(-c3ccc(S(=O)(=O)N4CCCC4)cc3)no2)C1 (stereo not drawn) | 47.8% |
| Cc1c(C(=O)N2CC(C)OC(C)C2)sc2nc(-c3ccccc3)cn12 (stereo not drawn) | 1.3% |
| O=C(c1cccs1)N(C(=O)c1cccs1)c1ccccn1 | 21.5% |
| Brc1ccc(OCCn2ccnc2)cc1 | 72.1% (active) |
| N#Cc1ccc(Oc2cc(C(F)(F)F)nc(-c3ccccn3)n2)cc1 | 42% |
| CCOC(=O)c1cccc(NC(=O)C2CCCN(S(=O)(=O)c3cnc[nH]3)C2)c1 (stereo not drawn) | 95.6% (active) |
| CCCCCOC(=O)c1ccc(N2C(=O)C3C4C=CC(C4)C3C2=O)cc1 (stereo not drawn) | 46.3% |
| Cc1ccc(-c2noc(CSc3nnnn3-c3ccccc3)n2)cc1 | 85.5% (active) |
